# Data: the supplement of paper PMC6555819
# Experiments:
# Experiment in all cases: PBM binding z-score (relative to random genomic background probes); higher = stronger binding; sequences stand for … in GC…GCGATTGACAGCGTAGAATGAAGG
# [1] = tested on: FXR:RXRa (NR concentration 270 nM, RXRa partner concentration 90 nM)
# Procedure, shortened: (§1)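 Antibodies against each partner of ligand-free nuclear receptor dimers (one per run) detected binding on custom Agilent 4×180K protein-binding microarrays after 1 h incubation. The double-stranded probes had 34-nt variable regions carrying direct-repeat seeds, single-nucleotide variants, half-site ablations and random human genomic background sequences. Binding z-scores, from regression-normalized fluorescence, use the random background probes as reference.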
# [2] = tested on: LXRa:RXRa (NR concentration 270 nM, RXRa partner concentration 90 nM)
# Procedure, shortened: as §1
# [3] = tested on: LXRa homodimer (NR concentration 270 nM)
# Procedure, shortened: as §1
# [4] = tested on: LXRb:RXRa (NR concentration 270 nM, RXRa partner concentration 90 nM)
# Procedure, shortened: as §1
# [5] = tested on: LXRb homodimer (NR concentration 270 nM)
# Procedure, shortened: as §1
# [6] = tested on: PPARa:RXRa (NR concentration 270 nM, RXRa partner concentration 90 nM)
# Procedure, shortened: as §1
# [7] = tested on: PPARg:RXRa (NR concentration 180 nM, RXRa partner concentration 90 nM)
# Procedure, shortened: as §1
# [8] = tested on: PPARg:RXRa 270nM:90nM, anti-RXR (NR concentration 270 nM, RXRa partner concentration 90 nM)
# Procedure, shortened: as §1
# [9] = tested on: PPARg:RXRa 30nM:10nM, anti-RXR (NR concentration 30 nM, RXRa partner concentration 10 nM)
# Procedure, shortened: as §1
# [10] = tested on: PPARg:RXRa 90nM:30nM, anti-RXR (NR concentration 90 nM, RXRa partner concentration 30 nM)
# Procedure, shortened: as §1
# [11] = tested on: PPARg:RXRa DBDmut IVT, anti-RXR (DBD mutation: RXRa K156A/R161A, NR concentration 270 nM, RXRa partner concentration 90 nM)
# Procedure, shortened: as §1
# [12] = tested on: PPARg:RXRa IVT, anti-PPARg (NR concentration 270 nM, RXRa partner concentration 90 nM)
# Procedure, shortened: as §1
# [13] = tested on: PPARg DBDmut:RXRa IVT, anti-PPARg (DBD mutation: PPARg1 K132A/R137A, NR concentration 270 nM, RXRa partner concentration 90 nM)
# Procedure, shortened: as §1
# [14] = tested on: PPARg DBDmut IVT, anti-PPARg (DBD mutation: PPARg1 K132A/R137A, NR concentration 270 nM)
# Procedure, shortened: as §1
# [15] = tested on: PPARg homodimer (NR concentration 180 nM)
# Procedure, shortened: as §1
# [16] = tested on: PXR:RXRa (NR concentration 270 nM, RXRa partner concentration 90 nM)
# Procedure, shortened: as §1
# [17] = tested on: PXR homodimer (NR concentration 270 nM)
# Procedure, shortened: as §1
# [18] = tested on: RARa:RXR (NR concentration 270 nM, RXRa partner concentration 90 nM)
# Procedure, shortened: as §1
# [19] = tested on: RARa homodimer (NR concentration 270 nM)
# Procedure, shortened: as §1
# [20] = tested on: RARb:RXRa (NR concentration 270 nM, RXRa partner concentration 90 nM)
# Procedure, shortened: as §1
Sequence,PBM binding z-score [1],PBM binding z-score [2],PBM binding z-score [3],PBM binding z-score [4],PBM binding z-score [5],PBM binding z-score [6],PBM binding z-score [7],PBM binding z-score [8],PBM binding z-score [9],PBM binding z-score [10],PBM binding z-score [11],PBM binding z-score [12],PBM binding z-score [13],PBM binding z-score [14],PBM binding z-score [15],PBM binding z-score [16],PBM binding z-score [17],PBM binding z-score [18],PBM binding z-score [19],PBM binding z-score [20]
CGGACTAGGTCATCCAGGACAGTGAATACATTGA,3.64,2.45,0.39,1.81,-0.227,4.22,6.64,5.63,3.03,4.87,7.5,7.58,1.52,0.792,1.9,1.59,0.944,1.89,0.179,3.49
GCTAGTTGGTCAGTTAAAGGTCACACACCGGTCG,3.58,4.58,5.75,3.98,0.905,4.23,3.18,5.17,3.67,4.95,1.33,2.95,0.429,0.266,5.59,4.98,1.44,6.18,2.99,4.13
CCGACCGGGGCAAGGTTACCATAACGCACAGCCA,0.591,1.02,-0.0287,0.604,-0.88,1.3,1.3,1.18,-0.0517,0.495,0.434,0.22,-0.24,-0.801,0.684,0.376,-0.0438,1.28,0.236,1.97
ACAGACATGTGAGTGAAGGTAACTCAGCTGGACG,-0.28,-0.449,-0.659,-0.669,-0.436,-0.3,0.817,-0.286,-0.111,0.163,-0.459,-0.467,-0.0972,-0.0853,-0.419,-0.554,-0.383,-0.531,-0.221,-0.157
ACTAGCAGGCCAAGGGTCACTCAGGATTAGTCCG,2.7,2.61,0.0255,2.69,-0.237,4.39,7.87,7.62,6.72,8.16,1.05,3.72,-0.273,-0.162,4.08,3.21,-0.196,4.33,0.739,3.59
CGTCCAAGTTCAATGCTAGGTCAGTGAAAGCATT,3.05,3.56,2.36,1.92,0.297,2.42,-0.0137,0.79,-0.404,0.397,0.331,0.878,0.0119,0.59,2.95,4.21,4.73,3.6,1.33,3.79
TCATATAGGTAAACAGGGGAAAGTCCGTAAGTTA,1.29,1.09,0.283,0.925,-0.0206,1.61,1.52,2.89,3.92,3.45,4.67,3.46,1.62,0.87,1.18,0.921,0.414,1.21,0.805,0.676
ACTAGCAGGCCAAGTTTGGATCACTCAAACAAAG,-0.476,-0.653,-0.239,-0.541,-0.521,-0.385,0.154,-0.662,-0.693,-0.835,0.238,0.181,-0.895,-0.495,-0.574,-0.494,-0.612,-0.608,-0.518,0.165
TCTAGCAGGTCAGAGGGTCACTCAAGAGGTACGG,4.13,3.26,0.192,2.87,-0.436,4.54,4.39,5.27,3.71,5.21,2.58,3.84,0.285,-0.567,3.57,3.55,-0.129,5.12,0.365,4.07
TCCATTAGTTGAAGGGCAACCGACGAGTCCGTTT,1.27,1.35,0.397,1.23,0.255,1.18,0.134,2.23,3.64,3.02,2.37,0.637,0.0905,0.783,1.13,1.16,0.683,0.989,0.466,1.86
CATACTGGGCCAAAGGTCATTGATTCCAATGCTC,5.32,5.39,4.2,5.17,1.29,6.71,11.9,10.1,10.1,11.1,4.86,6.31,1.88,1.07,3.77,5.52,1.72,6.32,1.82,4.71
CCTAGCAGGCCAGGGTCACTCAAGCATTTCGCTT,2.38,1.67,-0.285,1.95,-1.05,3.1,0.907,1.65,-0.362,0.635,0.393,0.98,-0.961,-1.38,1.04,2.63,-0.595,3.17,-0.537,2.73
CCTCGGAGGACAACAGGCGGTCAGAGCTGCCAGA,-0.211,-0.0211,0.394,-0.76,-1.15,-0.468,-0.327,-0.898,-0.775,-1.03,-0.178,-0.851,-1.43,-1.37,-0.158,-0.464,-0.435,-0.312,-0.034,1.61
CCTGGTTGGTCAAGGTCACACACGCTATAGGTAC,4.28,4.07,2.43,3.92,1.12,4.3,2.92,3.15,1.15,2.22,1.12,3.26,0.676,0.0653,3.15,4.44,2.85,4.78,2.07,4.41
ATCTCTAGGTAAAATTTCAGTGAATCCCGAGGAT,0.303,0.0302,-0.0647,0.162,1.26,0.181,0.177,0.563,0.504,0.487,1.67,1.35,0.773,1.87,0.138,-0.0385,-0.0342,0.0546,0.744,0.377
TCTATTAGTTCAAGGGCAACCGACGAGTCCGTTT,1.82,1.97,1.24,1.45,0.602,2.23,0.394,2.66,3.94,3.37,2.36,1.14,0.61,1.22,1.87,2.28,2.5,1.55,1.41,3.08
CAAACTAGGTCACAGACGTCAAAGTCCGTGCGTA,4.25,3.06,0.272,2.08,0.253,5.37,8.86,7.39,5.35,7.4,8.58,8.8,3,2.09,2.24,1.72,0.0509,2.65,0.354,4.08
GCTATTAGTGGAAAGGGCAACCGAATGATTCTCG,0.118,0.287,-0.215,0.268,-0.406,1.68,1.88,3.6,1.97,3.34,0.437,0.575,0.104,-0.457,0.772,0.478,-0.0365,0.745,0.726,1.93
CGAACGATGGCATGAGTTGATAGCAAATGCCGAT,-0.377,-0.686,-0.408,-0.556,-0.839,-0.496,0.77,0.203,0.0969,-0.044,-0.534,-0.676,-0.379,-0.0268,0.126,-0.184,-0.0321,-0.0116,-0.0736,-0.391
